# Bioassay records (PubChem BioAssay)
# D1 agonist – activates the human D1 dopamine receptor; P21728; HEK293 T-REx D1 cells, calcium flux, agonist mode; activation, % at 2 µM; 360,000 compounds, 1% hits; further: 0% is about no effect
#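 Tetracycline-induced HEK293 TREx D1 cells, force-coupled to calcium signalling, were dye-loaded with a no-wash calcium kit. Compound was pin-added after a 10 s baseline. Fluorescence was read kinetically at 1 cycle/s for 180 s, with calcium rises flagged as agonism.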
# TRHR ag – TRH receptor (human) agonism; P34981; TRHR cells, calcium flux fluo-8, FDSS agonist mode; activation, % at 2 µM; 360,000 compounds, 0.18% hits; AID 493084; further: 0% is about no effect
# Target sequence (P34981 whole entry, looked up): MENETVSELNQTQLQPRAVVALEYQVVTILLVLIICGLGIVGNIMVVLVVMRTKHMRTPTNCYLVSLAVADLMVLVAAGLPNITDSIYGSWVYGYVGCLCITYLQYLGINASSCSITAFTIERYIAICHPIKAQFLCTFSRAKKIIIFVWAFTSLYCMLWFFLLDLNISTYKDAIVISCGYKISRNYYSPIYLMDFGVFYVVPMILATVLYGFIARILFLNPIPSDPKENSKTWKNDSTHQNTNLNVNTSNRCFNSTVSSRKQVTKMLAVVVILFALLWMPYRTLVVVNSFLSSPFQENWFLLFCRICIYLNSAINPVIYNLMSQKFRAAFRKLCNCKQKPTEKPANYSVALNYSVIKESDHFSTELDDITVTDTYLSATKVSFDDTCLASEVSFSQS
#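 Read-out: compound-evoked intracellular calcium rise in TRHR cells, fluo-8 dye, kinetic FDSS fluorescence at 1 s/cycle following a 10-cycle baseline. Cells cultured overnight before dye loading (30 min–1.5 h, RT).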
# D1 PAM – human D1 dopamine receptor positive modulation; HEK293 TREx D1 cells, calcium flux, dopamine EC20 potentiation; AID 504651; P21728; 360,000 compounds, 0.036% hits; potentiation, % at 10 µM; in the data active means potentiation above about 30%; further: 0% is about no effect
# TRHR enhancer – allosterically enhances the human TRH receptor | 360,000 compounds, 0.66% hits | TRHR cells, fluo-8 calcium fluorescence, EC20 TRH enhancement | enhancement, % at 2 µM; in the data active means enhancement above about 30%; further: 0% is about no effect
#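 Enhancer read-out: after compound pinning and an initial kinetic agonist-mode read, an EC20 of TRH (10 nM final) was injected and fluo-8 calcium signal (Ex 480/Em 530) followed at 1 s/cycle for 100 cycles in TRHR-expressing cells.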
# D1 antagonist – antagonists of human D1 dopamine receptor; P21728; HEK293 TREx D1 cells, calcium flux, dopamine EC80; hits give low values; activity change, negative = inhibition, % at 10 µM; 360,000 compounds, 3.2% hits; AID 504652; in the data active means activity change below about -30%; further: on the % scale 0 is the no-effect control and ±100 the full control effect
#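 HEK293 T-REx cells expressing inducible, force-coupled D1 receptor; no-wash Ca dye, 30–90 min RT. Cmpd → 180 s read at 1 Hz → EC80 DA → 180 s read.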
# The depositor's hits bear a star; x = not tested or not shown. An excerpt weighted towards active compounds, which were near 4.7% of everything screened. Unless noted, no stated cut-off is given here; in the data, active means activation above about 30%; inactive means the rest.
SMILES,D1 agonist,TRHR ag,D1 PAM,TRHR enhancer,D1 antagonist
O=C1CSC(=Nc2cccc(Cl)c2Cl)N1Cc1cccnc1,4,-1,-4,-8,-35*
Cc1nc(-c2ccc(Cl)cc2)sc1CCNC(=O)c1ccco1,1,0,0,-10,2
Cc1cccc(CCNC(=O)c2cnc3c(C)cccn3c2=O)c1,-1,0,3,-9,-1
NC1=NC(=Nc2ccc(Br)cc2)c2ccccc21,-1,0,-10,-3,-33*
Cc1ccc(S(=O)(=O)NNC(=O)c2sccc2-n2cccc2)cc1,12,0,-3,-1,-43*
Cc1cc(Oc2ccc(=O)n(C)n2)nc(SCC(N)=O)n1,4,0,-7,-3,25
Cc1cccc(Oc2ncnc3oc(-c4ccccc4)cc23)c1C,1,0,-11,-7,-81*
COc1ccc(OCCCC(=O)Nc2cccc(SC)c2)cc1,2,0,8,9,-73*
CSc1ccc(CCNC(=O)c2cc3cc4cc(C)ccc4nc3s2)cc1,5,0,-4,1,10
O=C1/C(=C/c2cccc([N+](=O)[O-])c2)Oc2cc(O)ccc21,20,10,-1,-3,-30
Cc1ccccc1OCCC(=O)Nc1ccc(S(=O)(=O)N(C)C2CCN(C)CC2)cc1,55*,0,-1,4,-66*
Cc1ccccc1OCC(=O)Nc1ccc(OCc2cc(=O)n3ccsc3n2)cc1,0,0,-4,1,16
CCOc1ccc(Nc2cc(C)nc(-n3nc(C)cc3C)n2)cc1,1,-1,-5,-7,-33*
Cc1ccc(C)c(OCc2cc(C(=O)N(C)Cc3ccccn3)no2)c1,9,0,5,-4,-44*
Cc1cccc(N/C=C(\[N+](=O)[O-])S(=O)(=O)c2ccccc2)c1,1,1,-4,-3,4
COc1ccc(C2CC(c3ccccc3)=NN2c2ccc(N)cc2)cc1 (configuration not stated),8,1,-3,-1,-30*
Cc1ccc(N2CCN(C(=O)C3CCN(c4ncnc5c4nc4n5CCCCC4)CC3)CC2)c(C)c1,-1,-1,-3,9,-18
COc1ccc(-n2nc(C(=O)NCCc3ccc(OC)c(OC)c3)c3c4ccccc4n(C)c3c2=O)cc1,2,-2,2,-9,6
CCc1ccc(CNC(=O)c2ccc3nc(C4CCCCC4)oc3c2)nc1,3,-1,1,-4,14
O=C(CCCSc1ccc(Cl)cc1)Nc1ccccc1O,33*,-1,-9,-3,3
CCOc1ccc(N2C(=O)C3C4C=CC(CC4)C3C2=O)c([N+](=O)[O-])c1 (configuration not stated),0,0,-5,-3,-14
CCS(=O)(=O)N1CCCC(C(=O)NCCOC)C1 (configuration not stated),-2,0,0,-7,10
CCC(C(=O)OCC(=O)Nc1ccc(SC(F)F)cc1)c1ccccc1 (configuration not stated),10,0,-8,3,-36*
CC(C)(C)NC(=O)CSc1nnnn1C(C)(C)C,4,0,-10,-3,-38*
Cc1ccc(NCc2cc3cc4c(cc3n(CC(=O)Nc3ccc(C)cc3)c2=O)OCCO4)cc1,19,16,1,-4,-6
SMILES,D1 agonist,TRHR ag,D1 PAM,TRHR enhancer,D1 antagonist
COC(=O)c1ccc(-n2nnnc2SCC(=O)N2CCCCC2)cc1,5,0,-4,6,-30*
CCOC(=O)C1C(=O)NC(c2ccccc2)=NC1c1ccc(C(C)C)cc1 (configuration not stated),0,0,-3,-8,-34*
CS(=O)(=O)c1sc(C#N)c2c1C(=O)CC(c1ccccc1)C2 (configuration not stated),2,4,-12,-18,-72*
Cc1cnc(NC(=O)c2ccc3c(c2)C(=O)N(Cc2cccnc2)C3=O)s1,2,0,-2,-1,-33*
CSC1=NCCN1S(=O)(=O)c1ccc(NC(C)=O)cc1,1,0,-5,1,8
CC(C)n1cc(CN2CCCC(C(=O)Nc3cccc(-c4cc5ccccc5[nH]4)c3)C2)cn1 (configuration not stated),30*,1,-15,0,-31*
Cc1cc2c(=O)n(CC(=O)N3CCN(c4ccccc4)CC3)cnc2s1,-1,-2,-3,1,0
COc1cccc(CNC(=O)c2cc3n(n2)CCCN(Cc2ccc(C)cc2)C3=O)c1OC,-1,-1,0,7,-7
CCOc1ccc(CSC(=N)N)cc1,25,-1,-3,15,21
COc1ccccc1OCCNC1CCCC1,2,0,-8,5,-6
O=c1oc2ccccc2c2c1C1O[C@](c3ccsc3)(Cc3c1ccc1ccccc31)O2,9,1,1,-2,-14
Cc1ccc(NC(=O)c2c(C)oc3ncn(CC(C)C)c(=O)c23)nc1,-1,-2,0,31*,-14
CC1CN(C(=O)COC(=O)CSc2ccc(C(N)=O)cc2[N+](=O)[O-])CC(C)O1 (configuration not stated),2,0,8,5,4
CCN1CCC(N(Cc2cccc(OC)c2)C(=O)Nc2cccc(C(F)(F)F)c2)CC1,27,1,-1,1,-4
COc1ccc(N2CCN(CC(=O)Nc3c(C)cc(C)cc3C)CC2)cc1,0,-1,-3,1,-9
O=C(COc1ccccc1F)N1CCc2ccccc2C1,1,0,-1,-1,-58*
O=C(NCCCN1CCCC1=O)c1cccc(S(=O)(=O)N2CCN(c3ccccc3)CC2)c1,1,0,-4,14,-44*
CCOc1ccc(-n2c(SCC(=O)N3CCCC3)nc3c([nH]c4ccccc43)c2=O)cc1,3,-1,-5,1,7
CC(C)(C)C1CCc2c(C(=O)NNC(=O)/C=C/C(=O)O)csc2C1 (configuration not stated),1,1,-5,-12,-32*
CCCCC(=NCCc1c(C)[nH]c2ccc(OC)cc12)C1=C(O)CC(c2ccccc2)CC1=O (configuration not stated),6,-1,10,-7,-34*
Cc1ccc(C)c(S(=O)(=O)NCc2ccc(C(=O)N3CCN(C)CC3)cc2)c1,4,0,-4,4,-32*
CCCCn1cnc2cc(NCc3ccccc3Cl)ccc21,16,-2,3,13,14
COc1cc(NC(=S)N2CCN(C(c3ccccc3)c3ccccc3)CC2)cc(OC)c1,5,1,2,2,-32*
